PubChem BioAssay (EPA / NIEHS)
Active and inactive are the calls of the source. Rule for the calls: active = hit-call score of the fitted dose curve at least 0.9, where 1 is the maximum; inactive = score below 0.9.

What was measured:
[1] = read-out: Tissue plasminogen activator (tPA), PLAT (gene 5327); assay: BSK_BE3C_tPA: BioMAP Diversity Plus: BE3C Assay for Tissue plasminogen activator (tPA) Biomarker Activity (AID 2283041); details: primary human bronchial epithelial cells; actives raise or lower the signal
In short: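 ELISA read-out of tPA on human primary bronchial epithelial cells, 24 h post-dosing; bidirectional fit vs DMSO negative control/baseline.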

[2] = read-out: Interleukin-8 (IL8), CXCL8 (gene 3576); assay: BSK_CASM3C_IL8: BioMAP Diversity Plus: CASM3C Assay for Interleukin-8 (IL8) Biomarker Activity (AID 2283042); details: primary human coronary artery smooth muscle cells; actives raise or lower the signal;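 note: IL-8 protein level quantified by ELISA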
[3] = read-out: Human Leukocyte Antigen - DR isotype (HLADR), HLA-DRA (gene 3122); assay: BSK_CASM3C_HLADR: BioMAP Diversity Plus: CASM3C Assay for Human Leukocyte Antigen - DR isotype (HLADR) Biomarker Activity (AID 2283043); details: primary human coronary artery smooth muscle cells; actives raise or lower the signal;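 note: cell-surface HLA-DR protein level quantified by ELISA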
[4] = read-out: Macrophage colony-stimulating factor (MCSF), CSF1 (gene 1435); assay: BSK_CASM3C_MCSF: BioMAP Diversity Plus: CASM3C Assay for Macrophage colony-stimulating factor (MCSF) Biomarker Activity (AID 2283044); details: primary human coronary artery smooth muscle cells; actives raise or lower the signal;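 note: M-CSF protein amount quantified by ELISA after 24 h exposure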
[5] = read-out: Low-density lipoprotein receptor (LDLR), LDLR (gene 3949); assay: BSK_CASM3C_LDLR: BioMAP Diversity Plus: CASM3C Assay for Low-density lipoprotein receptor (LDLR) Biomarker Activity (AID 2283045); details: primary human coronary artery smooth muscle cells; actives raise or lower the signal;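 note: LDLR protein level on the cell surface quantified by ELISA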
[6] = read-out: Monocyte Chemoattractant Protein-1 (MCP1), CCL2 (gene 6347); assay: BSK_CASM3C_MCP1: BioMAP Diversity Plus: CASM3C Assay for Monocyte Chemoattractant Protein-1 (MCP1) Biomarker Activity (AID 2283046); details: primary human coronary artery smooth muscle cells; actives raise or lower the signal;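 note: MCP-1 level quantified by ELISA 24 h after dosing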
[7] = BSK_CASM3C_Proliferation: Cell Proliferation Assessment in the BioMAP Diversity Plus: CASM3C Assay (AID 2283047); details: primary human coronary artery smooth muscle cells;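 note: sulforhodamine B total protein stain as relative cell number at 560 nm; sub-confluent cells exposed 48 h before staining; fitted both ways against DMSO so gain or loss of cell number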
[8] = read-out: Monokine induced gamma interferon (MIG), CXCL9 (gene 4283); assay: BSK_CASM3C_MIG: BioMAP Diversity Plus: CASM3C Assay for Monokine induced gamma interferon (MIG) Biomarker Activity (AID 2283048); details: primary human coronary artery smooth muscle cells; actives raise or lower the signal;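 note: MIG protein level measured by ELISA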
[9] = read-out: serum amyloid A (SAA), SAA1 (gene 6288); assay: BSK_CASM3C_SAA: BioMAP Diversity Plus: CASM3C Assay for serum amyloid A (SAA) Biomarker Activity (AID 2283049); details: primary human coronary artery smooth muscle cells; actives raise or lower the signal;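 note: SAA protein level quantified by ELISA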
[10] = BSK_CASM3C_SRB: Viability Assessment in the BioMAP Diversity Plus: CASM3C Assay (AID 2283050); details: primary human coronary artery smooth muscle cells;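 note: total protein by SRB staining as cytotoxicity measure in parallel cultures; cells exposed to compound for 24 h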
[11] = read-out: Thrombomodulin, THBD (gene 7056); assay: BSK_CASM3C_Thrombomodulin: BioMAP Diversity Plus: CASM3C Assay for Thrombomodulin Biomarker Activity (AID 2283051); details: primary human coronary artery smooth muscle cells; actives raise or lower the signal;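 note: thrombomodulin protein level measured by ELISA 24 h after dosing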
[12] = read-out: Tissue Factor, F3 (gene 2152); assay: BSK_CASM3C_TissueFactor: BioMAP Diversity Plus: CASM3C Assay for Tissue Factor Biomarker Activity (AID 2283052); details: primary human coronary artery smooth muscle cells; actives raise or lower the signal;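 note: cell surface tissue factor protein level read by ELISA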
[13] = read-out: Urokinase-type plasminogen activator receptor (uPAR), PLAUR (gene 5329); assay: BSK_CASM3C_uPAR: BioMAP Diversity Plus: CASM3C Assay for Urokinase-type plasminogen activator receptor (uPAR) Biomarker Activity (AID 2283054); details: primary human coronary artery smooth muscle cells; actives raise or lower the signal;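 note: cell-surface uPAR protein level quantified by ELISA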
[14] = read-out: Vascular cell adhesion molecule 1 (VCAM1), VCAM1 (gene 7412); assay: BSK_CASM3C_VCAM1: BioMAP Diversity Plus: CASM3C Assay for Vascular cell adhesion molecule 1 (VCAM1) Biomarker Activity (AID 2283055); details: primary human coronary artery smooth muscle cells; actives raise or lower the signal;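 note: VCAM-1 protein level quantified by ELISA on the cells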
[15] = read-out: Epidermal growth factor receptor (EGFR), EGFR (gene 1956); assay: BSK_hDFCGF_EGFR: BioMAP Diversity Plus: hDFCGF Assay for Epidermal growth factor receptor (EGFR) Biomarker Activity (AID 2283057); details: primary human foreskin fibroblasts; actives raise or lower the signal
In short: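 ELISA readout of EGFR on human dermal fibroblasts (primary foreskin cells), 24 h post-dosing; bidirectional curve fit vs DMSO baseline, gain or loss of signal scored.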

[16] = read-out: Interleukin-8 (IL8), CXCL8 (gene 3576); assay: BSK_hDFCGF_IL8: BioMAP Diversity Plus: hDFCGF Assay for Interleukin-8 (IL8) Biomarker Activity (AID 2283058); details: primary human foreskin fibroblasts; actives raise or lower the signal
In short: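 hDFCGF human dermal fibroblasts; 24 h chemical exposure; IL-8 by ELISA; bidirectional curve fit vs DMSO baseline; gain or loss of signal scored.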

[17] = BSK_hDFCGF_Proliferation: Cell Proliferation Assessment in the BioMAP Diversity Plus: hDFCGF Assay (AID 2283059); details: primary human foreskin fibroblasts;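 note: curves fitted for both rise and fall of signal versus DMSO baseline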
In short: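 Total protein read at 560 nm after 0.1% SRB staining of TCA-fixed human skin fibroblasts, […]. Activity is fitted in both directions relative to DMSO as baseline.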

[18] = read-out: Interferon-gamma inducible Protein 10 (IP10), CXCL10 (gene 3627); assay: BSK_hDFCGF_IP10: BioMAP Diversity Plus: hDFCGF Assay for Interferon-gamma inducible Protein 10 (IP10) Biomarker Activity (AID 2283053); details: primary human foreskin fibroblasts; actives raise or lower the signal
In short: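 ELISA read-out of IP-10 (CXCL10) from primary human skin fibroblasts, 24 h after compound addition. Gain or loss of signal versus DMSO baseline, bidirectional curve fitting.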

[19] = read-out: Collagen III, COL3A1 (gene 1281); assay: BSK_hDFCGF_CollagenIII: BioMAP Diversity Plus: hDFCGF Assay for Collagen III Biomarker Activity (AID 2283056); details: primary human foreskin fibroblasts; actives raise or lower the signal
In short: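 Human foreskin primary fibroblasts were exposed to test chemicals for 24 h, after which collagen III was quantified by ELISA. Activity was fitted bidirectionally against DMSO as negative control and baseline.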

[20] = read-out: Macrophage colony-stimulating factor (MCSF), CSF1 (gene 1435); assay: BSK_hDFCGF_MCSF: BioMAP Diversity Plus: hDFCGF Assay for Macrophage colony-stimulating factor (MCSF) Biomarker Activity (AID 2283060); details: primary human foreskin fibroblasts; actives raise or lower the signal
In short: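 Human foreskin primary fibroblasts were treated with test chemical for 24 h, and M-CSF was then measured by ELISA. Data were fitted bidirectionally against DMSO as the negative control and activity baseline.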

Measured: AC50

CCC(=O)O[C@H]1CC[C@H]2[C@@H]3CCC4=CC(=O)CC[C@]4(C)[C@H]3CC[C@]12C
active: [7] 20 µM | [16] 38.2 µM | [17] 30.6 µM
not listed: [18] | [19] | [20]
inactive: all other assays above

Cc1ccc(O)c(C)c1
active: [3] 20.7 µM | [17] 12.4 µM
inactive: all other assays above

CCC(C)(CC)c1cc(NC(=O)c2c(OC)cccc2OC)on1
inactive: all assays above

CC#Cc1cc(C)nc(Nc2ccccc2)n1
not listed: [20]
inactive: all other assays above

CN(C)c1nc(=O)n(C2CCCCC2)c(=O)n1C
inactive: all assays above

CC(C)(O)C(=O)Nc1ccc([N+](=O)[O-])c(C(F)(F)F)c1
not listed: [20]
inactive: all other assays above

CC(c1ccc(O)cc1)(c1ccc(O)cc1)c1ccc(O)cc1
active: [1] 3.85 µM | [3] 4.44 µM | [4] 3.11 µM | [6] 5.43 µM | [7] 27.2 µM | [8] 5.35 µM | [10] 4.79 µM | [18] 25.6 µM | [13] 6.77 µM | [14] 5.31 µM | [19] 3.78 µM | [16] 36.6 µM | [17] 23.6 µM | [20] 16.5 µM
inactive: [2] | [5] | [9] | [11] | [12] | [15]

CC(C)C(=O)OCC(C)(C)C(OC(=O)C(C)C)C(C)C (centres undefined)
active: [17] 34.4 µM
not listed: [20]
inactive: all other assays above

CCCCCCCCCc1ccc(O)cc1
active: [1] 7.58 µM | [2] 33 µM | [3] 31.4 µM | [4] 34.6 µM | [5] 29.3 µM | [6] 31.8 µM | [7] 16 µM | [8] 36.1 µM | [9] 29.8 µM | [10] 34.1 µM | [11] 37.8 µM | [12] 28.7 µM | [18] 14.1 µM | [13] 38.2 µM | [14] 33.6 µM | [19] 9.87 µM | [16] 17.2 µM | [17] 5.93 µM | [20] 13.6 µM
inactive: [15]

COS(=O)(=O)OC
inactive: all assays above

Cc1cc(O)ccc1Cl
inactive: all assays above
